# A number with no mark means an inactive call. Inconclusive results are not listed. Entries that show only a call come without a potency. Calls of active or inactive are those of the source. Unless noted, calls come from the whole dose curve.
# How the values were obtained:
# [1] = Nuclear factor erythroid 2-related factor 2/antioxidant responsive element (Nrf2/ARE) small molecule agonists: qHTS cell viability counter screen in human keratinocytes (AID 1919968; active = well fitted curve in the direction sought with a large enough effect in the repeat runs; an effect the other way counts as inactive or inconclusive; note: nearly all actives have a fitted effect of over 55% in size; note: potency is the fitted concentration of half-maximal effect)
# Outline: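 Cytotoxicity was multiplexed with the Nrf2/ARE luciferase assay in the same wells. Stably transfected HaCaT keratinocytes were treated with test compounds for 23 h at 37 C. Cell viability was then measured by CellTiter-Fluor fluorescence.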
# [2] = Nuclear factor erythroid 2-related factor 2/antioxidant responsive element (Nrf2/ARE) small molecule agonists: luciferase reporter gene qHTS assay in human keratinocytes (AID 1919969); note: nearly all actives have a fitted effect of over 35% in size; note: potency is the fitted concentration of half-maximal effect
# [3] = biological target: Gonadotropin-releasing hormone receptor (Homo sapiens) (UniProt P30968); test: Human gonadotropin-releasing hormone receptor (GnRHR) small molecule agonists, calcium flux assay in GnRHR-HEK293 cells (AID 1920063); note: nearly all actives have a fitted effect of over 35% in size; note: potency is the fitted concentration of half-maximal effect
# Outline: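 Agonist activity was measured as intracellular calcium flux in HEK293 cells engineered to stably express human GnRHR. After dye loading for 1 hour at 37 C, compounds in DMSO were added and fluorescence was followed for 3 minutes.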
# [4] = biological target: KiSS-1 receptor (Homo sapiens) (UniProt Q969F8); test: Human kisspeptin (KISS1R) small molecule agonists, calcium flux assay in KISS1R-HEK293 cells (AID 1920064; active = well fitted curve in the direction sought with a large enough effect in the repeat runs; an effect the other way counts as inactive or inconclusive)
# Outline: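 Agonist activity is monitored as intracellular calcium rise in engineered HEK293 cells carrying human KISS1R. Cells are dye-loaded for 1 h at 37 C before compound addition, and fluorescence is recorded for 3 min.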
# [5] = p53 small molecule agonists, cell-based qHTS assay with human liver microsomes (AID 1963577);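 note: p53 response element beta-lactamase reporter cells with liver microsomes plus NADPH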
# Outline: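 HLM-supplemented p53RE-bla reporter assay: 16 h compound exposure at 37 C, microsomes and NADPH each 0.5 mg/mL final, read by fluorescence intensity.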
# [6] = p53 small molecule agonists, cell-based qHTS assay with rat liver microsomes: qHTS cell viability counter screen (AID 1963580); note: nearly all actives have a fitted effect of over 45% in size; note: potency is the fitted concentration of half-maximal effect
# Outline: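 Counter screen for cytotoxicity under metabolic activation: rat liver microsomes and NADPH, 0.5 mg/mL final each, added with compounds to p53RE-bla HCT-116 cells; 16 h at 37 C, then ATP luminescence read.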
# [7] = p53 small molecule agonists, cell-based qHTS assay: qHTS cell viability counter screen (AID 1963581); note: nearly all actives have a fitted effect of over 45% in size
# Outline: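 Viability was counter-screened in parallel with the p53 agonist reporter by measuring intracellular ATP luminescence in the same HCT-116 p53RE-bla wells after 16 h compound treatment at 37 C.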
# [8] = p53 small molecule agonists, cell-based qHTS assay (AID 1963582; active = well fitted activation curve with a large enough effect in the signal ratio in the repeat runs, not every such curve was filed as active; the % refers to the signal ratio)
# Outline: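 Cells carrying a p53-responsive bla reporter are treated with test compounds for 16 h at 37 C; beta-lactamase activity is then detected with LiveBLAzer B/G FRET substrate after 2 h at room temperature.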
# [9] = cAMP Responsive Elements (CRE) small molecule agonists, cell-based qHTS assay (AID 1963590)
# Outline: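 Cells carrying a CRE-driven beta-lactamase reporter (HEK 293T) are seeded, incubated overnight (18 h), and treated with test compounds for 3 h at 37 C; reporter activity is then detected with a FRET substrate after 2 h at room temperature.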
# [10] = cAMP Responsive Elements (CRE) small molecule antagonists, cell-based qHTS assay (AID 1963591; active = well fitted inhibition curve with a large enough effect in the signal ratio in the repeat runs, not every such curve was filed as active; the % refers to the signal ratio)
# Outline: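 Cells (CRE-bla HEK 293T, DMEM with 10% dialyzed FBS and 25 mM HEPES) are seeded and incubated 18 h. Compounds are added with NKH477 agonist at 0.25 uM final for 3 h, then FRET substrate for 2 h.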
# [11] = biological target: Beta-2 adrenergic receptor (Homo sapiens) (UniProt P07550); test: Adrenergic beta2 receptor (ADRB2) small molecule antagonists, cell-based qHTS assay (AID 1963592); note: nearly all actives have a fitted effect of over 50% in size; note: potency is the fitted concentration of half-maximal effect
# Outline: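 Assay format: CHO-ADRB2 cells, 18-20hr seeding at 37C/5% CO2, then compound plus 1nM isoproterenol agonist mix for 0.5hr RT. Homogeneous time-resolved fluorescence cAMP detection after 1hr, expressed as 665/615 nm ratio.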
# [12] = biological target: D(2) dopamine receptor (Homo sapiens) (UniProt P14416); test: Dopamine D2 receptor (DRD2) small molecule agonists, cell-based qHTS assay (AID 1963594); note: nearly all actives have a fitted effect of over 35% in size
# Outline: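 HEK293 cells stably expressing DRD2 were cultured 24 h at 37 C, then given Ro20-1724 (0.1 mM final) and compounds for 10 min at room temperature. NKH477 (200nM) was then added for 30 min. cAMP was read by HTRF.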
# [13] = biological target: D(2) dopamine receptor (Homo sapiens) (UniProt P14416); test: Dopamine D2 receptor (DRD2) small molecule antagonists, cell-based qHTS assay (AID 1963595; active = well fitted inhibition curve with a large enough effect in the signal ratio in the repeat runs, with a control signal flat; the % refers to the signal ratio)
# Outline: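 HTRF cAMP read-out at 665 and 620 nm emission (340 nm excitation). Antagonist mode: compounds were tested against 12 nM quinpirole in DRD2-HEK293 cells, with 200 nM NKH477 raising cAMP and 0.1 mM Ro20-1724 blocking its breakdown.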
# [14] = p53 small molecule agonists, cell-based qHTS assay with human liver microsomes: qHTS cell viability counter screen (AID 1963579); note: nearly all actives have a fitted effect of over 45% in size
# Outline: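 Viability of p53RE-bla cells is measured as CellTiter-Glo luminescence following a 16 h, 37 C incubation with compound, liver microsomes from human donors and NADPH.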
# [15] = biological target: 5-hydroxytryptamine receptor 2A (Homo sapiens) (UniProt P28223); test: 5-hydroxytryptamine receptor 2A (HTR2A) small molecule antagonists, cell-based qHTS assay (AID 1963586); note: nearly all actives have a fitted effect of over 45% in size
# Outline: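 CHO cells stably expressing human HTR2A were plated for 18 h at 37 C, then loaded with calcium dye for 1 h. Compounds were preincubated 5 min at room temperature before DOI (4 nM solution) was added. Kinetic fluorescence was read for 3 min.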
# [16] = biological target: 5-hydroxytryptamine receptor 2A (Homo sapiens) (UniProt P28223); test: 5-hydroxytryptamine receptor 2A (HTR2A) small molecule agonists, cell-based qHTS assay (AID 1963587); note: nearly all actives have a fitted effect of over 30% in size; note: potency is the fitted concentration of half-maximal effect
# Outline: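 HTR2A-CHO cells, plated 18 h at 37 C/5% CO2, dye-loaded 1 h at 37 C; compounds in DMSO added by pin tool (agonist mode). Intracellular calcium flux read as kinetic fluorescence on FDSS over 2 min at 1 s intervals.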
# [17] = biological target: Muscarinic acetylcholine receptor M1 (Homo sapiens) (UniProt P11229); test: Cholinergic receptor muscarinic 1 (CHRM1) small molecule antagonists, cell-based qHTS assay (AID 1963588); note: nearly all actives have a fitted effect of over 40% in size
# Outline: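 Compounds were tested at 15 concentrations in three independent runs. Dye-loaded CHRM1-CHO cells were exposed 5 min at room temperature before stimulation by acetylcholine added at 50nM. Intracellular calcium was read kinetically on FDSS for 3 min.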
# [18] = biological target: Muscarinic acetylcholine receptor M1 (Homo sapiens) (UniProt P11229); test: Cholinergic receptor muscarinic 1 (CHRM1) small molecule agonists, cell-based qHTS assay (AID 1963589); note: nearly all actives have a fitted effect of over 35% in size
# Outline: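 Cells were plated and incubated 18 h at 37 C/5% CO2, loaded with calcium dye for 1 h at 37 C, then treated with compounds in DMSO. Fluorescence was recorded kinetically at 1 sec intervals.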
# [19] = G protein-coupled receptor (GPCR) small molecule agonists, calcium flux assay: HEK293 wild type cell line counter screen (AID 1920065)
# Outline: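 Seed cells, incubate 18 h (37 C, 5% CO2); add calcium dye, 1 h at 37 C; pin-transfer compounds, ATP control or DMSO; read fluorescence 480/540 nm each second for 3 min.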
# [20] = biological target: Beta-2 adrenergic receptor (Homo sapiens) (UniProt P07550); test: Adrenergic beta2 receptor (ADRB2) small molecule agonists, cell-based qHTS assay (AID 1963593);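 note: CHO cells stably overexpressing human ADRB2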
# Outline: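 CHO cells stably over-expressing ADRB2 were plated overnight at 37C, then dosed with compounds plus a stimulation mix containing 100uM IBMX and 25uM Ro-20-1724 for 0.5hr at room temperature. cAMP was measured by HTRF competition, 1hr.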
# Chain of 5-hydroxytryptamine receptor 2A (Homo sapiens) (P28223 whole entry, looked up): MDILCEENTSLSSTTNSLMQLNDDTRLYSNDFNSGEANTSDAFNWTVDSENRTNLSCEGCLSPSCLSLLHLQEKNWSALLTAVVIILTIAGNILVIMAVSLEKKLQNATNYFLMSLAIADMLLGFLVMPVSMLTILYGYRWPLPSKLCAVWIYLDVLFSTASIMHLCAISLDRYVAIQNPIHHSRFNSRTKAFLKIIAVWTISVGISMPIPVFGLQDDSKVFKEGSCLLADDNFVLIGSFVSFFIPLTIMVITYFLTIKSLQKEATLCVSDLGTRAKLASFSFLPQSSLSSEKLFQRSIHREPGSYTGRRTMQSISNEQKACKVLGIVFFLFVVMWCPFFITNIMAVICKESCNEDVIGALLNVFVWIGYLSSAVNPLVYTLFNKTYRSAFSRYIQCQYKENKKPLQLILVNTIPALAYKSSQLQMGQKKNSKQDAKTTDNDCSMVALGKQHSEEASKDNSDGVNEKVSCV
# Chain of Muscarinic acetylcholine receptor M1 (Homo sapiens) (P11229 whole entry, looked up): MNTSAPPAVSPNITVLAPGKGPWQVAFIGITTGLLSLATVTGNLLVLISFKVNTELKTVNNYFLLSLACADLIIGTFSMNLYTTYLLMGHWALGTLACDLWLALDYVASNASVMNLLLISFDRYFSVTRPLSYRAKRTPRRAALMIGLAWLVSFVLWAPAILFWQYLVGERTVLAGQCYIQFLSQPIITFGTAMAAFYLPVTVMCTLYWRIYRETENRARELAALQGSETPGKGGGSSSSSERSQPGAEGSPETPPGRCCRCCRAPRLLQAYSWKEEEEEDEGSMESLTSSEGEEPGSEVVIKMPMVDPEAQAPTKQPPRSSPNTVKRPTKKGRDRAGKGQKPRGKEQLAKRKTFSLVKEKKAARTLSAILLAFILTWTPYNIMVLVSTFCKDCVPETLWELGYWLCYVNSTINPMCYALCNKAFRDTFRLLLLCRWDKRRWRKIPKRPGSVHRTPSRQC
# Chain of Gonadotropin-releasing hormone receptor (Homo sapiens) (P30968 whole entry, looked up): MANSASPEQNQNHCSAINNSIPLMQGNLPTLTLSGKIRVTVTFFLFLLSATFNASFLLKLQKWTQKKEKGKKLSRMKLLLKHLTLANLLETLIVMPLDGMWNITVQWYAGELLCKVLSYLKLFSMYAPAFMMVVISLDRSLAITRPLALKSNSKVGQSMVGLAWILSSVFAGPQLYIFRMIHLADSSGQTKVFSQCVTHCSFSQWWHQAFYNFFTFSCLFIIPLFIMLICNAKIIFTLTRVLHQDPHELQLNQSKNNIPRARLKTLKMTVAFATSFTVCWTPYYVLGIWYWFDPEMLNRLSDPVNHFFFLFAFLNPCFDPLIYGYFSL
# Chain of Beta-2 adrenergic receptor (Homo sapiens) (P07550 whole entry, looked up): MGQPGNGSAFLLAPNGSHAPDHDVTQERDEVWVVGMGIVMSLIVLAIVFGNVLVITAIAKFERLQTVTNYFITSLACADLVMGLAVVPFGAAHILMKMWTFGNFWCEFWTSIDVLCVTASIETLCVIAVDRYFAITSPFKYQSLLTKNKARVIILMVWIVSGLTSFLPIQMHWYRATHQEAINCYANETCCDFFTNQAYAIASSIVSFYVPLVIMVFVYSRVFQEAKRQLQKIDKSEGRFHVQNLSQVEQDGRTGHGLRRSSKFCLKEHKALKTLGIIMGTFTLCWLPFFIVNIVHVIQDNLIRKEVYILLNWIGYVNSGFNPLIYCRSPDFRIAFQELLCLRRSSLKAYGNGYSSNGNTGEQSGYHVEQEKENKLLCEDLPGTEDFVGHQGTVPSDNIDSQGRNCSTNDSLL
# Chain of KiSS-1 receptor (Homo sapiens) (Q969F8 whole entry, looked up): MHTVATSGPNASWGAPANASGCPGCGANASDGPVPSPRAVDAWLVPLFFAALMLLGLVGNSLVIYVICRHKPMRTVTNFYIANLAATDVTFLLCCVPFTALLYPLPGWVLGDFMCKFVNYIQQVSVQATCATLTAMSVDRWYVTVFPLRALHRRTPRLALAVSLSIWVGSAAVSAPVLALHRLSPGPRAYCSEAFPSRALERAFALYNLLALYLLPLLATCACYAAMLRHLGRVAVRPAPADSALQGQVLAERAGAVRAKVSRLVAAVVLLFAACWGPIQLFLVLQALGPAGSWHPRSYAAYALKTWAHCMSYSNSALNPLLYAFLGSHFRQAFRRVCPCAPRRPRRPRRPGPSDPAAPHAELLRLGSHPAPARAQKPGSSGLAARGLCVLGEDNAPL
# Chain of D(2) dopamine receptor (Homo sapiens) (P14416 whole entry, looked up): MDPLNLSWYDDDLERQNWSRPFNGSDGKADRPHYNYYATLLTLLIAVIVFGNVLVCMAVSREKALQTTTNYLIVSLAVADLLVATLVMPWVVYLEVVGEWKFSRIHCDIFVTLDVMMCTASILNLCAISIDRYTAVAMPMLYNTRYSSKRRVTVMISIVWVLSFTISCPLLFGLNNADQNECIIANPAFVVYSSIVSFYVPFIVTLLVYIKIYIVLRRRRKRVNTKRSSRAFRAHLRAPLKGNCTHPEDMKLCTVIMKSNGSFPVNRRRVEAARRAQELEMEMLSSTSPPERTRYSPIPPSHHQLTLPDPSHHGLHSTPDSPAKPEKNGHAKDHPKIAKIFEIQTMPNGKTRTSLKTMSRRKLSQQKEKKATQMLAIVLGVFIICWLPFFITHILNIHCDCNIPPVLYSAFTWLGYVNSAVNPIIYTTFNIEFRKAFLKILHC
Compound,Potency [1],Potency [2],Potency [3],Potency [4],Potency [5],Potency [6],Potency [7],Potency [8],Potency [9],Potency [10],Potency [11],Potency [12],Potency [13],Potency [14],Potency [15],Potency [16],Potency [17],Potency [18],Potency [19],Potency [20]
CC(N)=S,inactive,inactive,inactive,inactive,inactive,inactive,inactive,inactive,inactive,inactive,inactive,inactive,inactive,,,,,,,
Cc1cc(Cl)ccc1O[C@H](C)C(=O)O,inactive,inactive,inactive,inactive,inactive,inactive,inactive,inactive,,inactive,,inactive,inactive,inactive,inactive,inactive,inactive,inactive,,
Clc1cccc(SC2CCNCC2)n1,inactive,inactive,inactive,inactive,,inactive,,,inactive,inactive,15 µM (active),inactive,inactive,,,0.0849 µM (active),,inactive,inactive,
Cc1c([N+](=O)[O-])c(C)c([N+](=O)[O-])c(C(C)(C)C)c1[N+](=O)[O-],inactive,inactive,inactive,inactive,inactive,inactive,inactive,,,,,inactive,inactive,inactive,,,inactive,inactive,,inactive
N#Cc1cc(I)c(O)c(I)c1,inactive,inactive,inactive,inactive,inactive,45.8 µM (active),,,,,,inactive,inactive,,inactive,inactive,inactive,inactive,,inactive
O=C(O)c1cc[c]([Hg][Cl])cc1,48.6 µM (active),21.7 µM (active),inactive,,inactive,inactive,inactive,inactive,,,inactive,inactive,,,inactive,inactive,inactive,inactive,inactive,
CC(C)(C)c1cc([N+](=O)[O-])cc([N+](=O)[O-])c1O,13.6 µM (active),30.5 µM (active),38.8 µM (active),inactive,,inactive,,,,,,inactive,inactive,inactive,inactive,inactive,inactive,inactive,,
N#Cc1c2ccccc2cc2ccccc12,inactive,inactive,inactive,inactive,,inactive,inactive,,,,inactive,inactive,,,inactive,inactive,inactive,inactive,,
CCOC(=O)Cc1ccccc1,inactive,inactive,inactive,inactive,,inactive,inactive,,inactive,inactive,inactive,inactive,inactive,inactive,inactive,inactive,inactive,inactive,,
CCSC(C)CC1CC(=O)C(/C(CC)=N/OC/C=C/Cl)=C(O)C1 (configuration not stated),inactive,inactive,inactive,inactive,inactive,inactive,inactive,,inactive,inactive,,inactive,inactive,inactive,inactive,inactive,inactive,inactive,,inactive
CCS(=O)(=O)CCSP(=O)(OC)OC,inactive,61.1 µM (active),inactive,inactive,,inactive,,inactive,inactive,,inactive,inactive,inactive,,,inactive,inactive,inactive,,inactive
CCC(Cl)CCl (configuration not stated),inactive,inactive,inactive,inactive,,inactive,inactive,,inactive,,inactive,inactive,inactive,inactive,inactive,inactive,,inactive,,inactive
Cl/C=C\Cl,inactive,inactive,inactive,,inactive,inactive,,,inactive,inactive,inactive,inactive,,inactive,inactive,inactive,,inactive,inactive,

# Reference: PubChem BioAssay (Tox21)
